Data taken from the supplement of paper PMC6555819.

Tested on: VDR:RXRa (NR concentration 270 nM, RXRa partner concentration 90 nM)
Experiment: PBM binding z-score (relative to random genomic background probes); higher = stronger binding; sequences stand for … in GC…GCGATTGACAGCGTAGAATGAAGG
Description: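 Protein-binding microarray (Agilent 4x180K custom design, double-stranded 60-nt probes: 5' GC cap, 34-nt variable region, 24-nt constant primer region; full probe sequence given). Purified or IVT nuclear receptor:RXRα heterodimers (3:1 NR:RXRα, mostly 270:90 nM) or homodimers were incubated for 1 h in PBS with 2% milk and no ligand, then detected with Alexa488 antibodies. Fluorescence from o1-orientation probes (~5 replicates averaged) was converted to z-scores against 500 random hg19 background probes. Variable regions are seed direct-repeat (DR0–DR5) sites, all their single-nucleotide variants and half-site ablations.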

Sequence	PBM binding z-score
CCAGACAGGTGAGAAGGAAACTCAGCCTCGATTA	-0.211
TTGCCTAGGTCATTCAGGGGCCAGTATAGAAAGC	3.15
ATCGAAAGGTCGAAGGTGAGAATACCCACCCGAA	2.7
AGAACGAGGGCACGCTGAATTGATAGCAGAGTAG	0.557
ACTGTTAGTTGAGACGAGGGCAACCGATAGGTTG	0.595
TCTCGGAGGACACGGAGGTCAGAGCTTTCCAGAG	3.39
TGCATGAGGTTAAAGATCAGGGAACGTGGCGTCG	2.1
CATACAGGGTCAGCTAGGCCAGAGTGGGGACGGC	4.01
TCTATTAGTTGAAGGGCAATCGACGAGTCCGTTT	1.02
CAAACTAGGTCAAAGGTCACAGTCGAGCCAACCA	6.63
CAAACTAGATCAAAGGTCAAAGTCGAGCCAACCA	4.93
TCTGCTAAGTCAACGATGGTCAGCTAATCTGCTA	-0.644
ACCAGTTGGTCAGCTGAGGTCACACACAATTCGG	4.45
GCTGCTAGGTCAACTGATGGTCAGCTCAAGCTCG	1.59
CAAACTAGGTCAAAGGTCAAATTCGAGCCAACCA	6.75
CCTGCTAGGTCAATGGTCAGTTAAAGCAGCTCGC	0.89
CGATCTAGGTCATCCAGGACAGTGAATACATTGA	4.67
CAAACTAGGTAACAGAGGTCAAAGTCCGTGCGTA	5.87
GATACAGGGTCAAGTCCAGAGTACGCGTATTGAT	4.66
TGAATGAGGTTGAAGATCAGGGAACGTGGCGTCG	-0.171

Sequence	PBM binding z-score
ATATGTAGGTTACATCCGGCTCATTCAGGCTATG	0.412
CCTCTTAGTTGACCATAAGGGCAACCGAAGCTCG	0.969
CCTACTGGGCCATCCGGTCATTGATATCAACGTT	0.0642
AGAAAGAGGGCACGCTGAGTTGATAGCAGAGTAG	2.39
CCGATTAGGTTATGGGGCATTCAGGCAACGGTGA	0.0574
CAAACTCGGTCACGAAAGGTCAAAGTCGAATGAC	5.86
TCTAGCAGGCCAGAGGGTCACGCAAGAGGTACGG	2.52
TCTAGTTGGTCACGGAGGTCACATACGACGGGTA	5.92
TCATATAGGTAAAAGGTGTAAGTCGGTGTGGTAA	0.727
TCATAGAGGTAAATGCTAGGTGAAAGTCCGATCT	0.364
GCTTGTAGATCAAGGTAAAGAAAGACTAAGCTAA	-0.118
CCTTACGGGTCACTCACAGGTTATAGCATTTGGA	3.6
CCGACTGGCGCATAAGGTTACCATAAGCCAGCCC	-0.0103
GCTAGCAGGTCATTTGGGTCACTCAATGACGGGC	5.92
CGTCCAAGTTCAAAGGTCAGTGAAGAGATGACGG	6.37
GATACTGGGTCAAGGCCAGAGTACGCGTATTGAT	1.46
CCAGACAGGTGCAAGGTAACTCAGTCTGGTACGC	-0.136
TCGAGTAGGTTACCAATCGGGCATTCAGCTTTCT	-0.344
GCTGCTAGGTCAGGTCGGTCAGCTAACGGGTACG	1.09
ACTATTAGTTGACTAAGGGCAACCGATACGACGC	1.29
